USP30 inh = inhibitors of human USP30 deubiquitinase | inhibition, % at 25 µM | Q70CQ3 | 47,000 compounds, 5.3% hits | purified USP30, Ub-rhodamine cleavage fluorescence | AID 1645860
Target sequence (Q70CQ3 whole entry, looked up): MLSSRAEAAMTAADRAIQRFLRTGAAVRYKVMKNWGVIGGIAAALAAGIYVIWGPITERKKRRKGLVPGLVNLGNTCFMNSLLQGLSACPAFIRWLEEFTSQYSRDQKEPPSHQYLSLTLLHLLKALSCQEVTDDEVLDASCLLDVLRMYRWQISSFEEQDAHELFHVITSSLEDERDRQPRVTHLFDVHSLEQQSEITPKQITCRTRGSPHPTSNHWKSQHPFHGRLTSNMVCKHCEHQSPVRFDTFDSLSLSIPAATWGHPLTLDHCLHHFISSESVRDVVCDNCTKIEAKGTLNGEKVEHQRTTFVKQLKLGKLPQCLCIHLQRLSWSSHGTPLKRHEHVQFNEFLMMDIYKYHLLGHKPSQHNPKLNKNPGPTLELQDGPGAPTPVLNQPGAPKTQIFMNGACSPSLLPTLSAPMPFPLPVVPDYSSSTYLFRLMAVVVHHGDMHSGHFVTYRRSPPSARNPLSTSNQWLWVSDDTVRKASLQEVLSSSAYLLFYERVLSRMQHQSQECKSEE
USP17 block = human USP17-like deubiquitinase inhibition; 47,000 compounds, 6.5% hits; A8MUK1; inhibition, % at 50 µM; purified USP17, Ub-rhodamine cleavage fluorescence, 3 h
* = called active by the depositor. In the library only some 9.6% were active in any assay of this set; here they are far more common. Cut-off read from the data, not from the text of the source: active = inhibition above about 30%; inactive = the rest.

What do the screens show for `N#Cc1cccc(NC(=O)N2CCc3nc4ccccc4n3CC2)c1`?
USP30 inh: 32.7*; USP17 block: 0.8

How did O=S(=O)(c1cccc(F)c1)N1CCN(c2nnnn2-c2ccccc2)CC1 do in these assays?
USP30 inh: -3.8; USP17 block: 30.5*

Results for Cc1ccc(S(=O)(=O)c2cnc3ccccc3c2NCc2ccccc2)cc1 ?
USP30 inh: 5.5; USP17 block: 0.9

Results for CCOc1ccc(S(=O)(=O)n2ccc(C)n2)c2ccccc12 ?
USP17 block: 12.3

How did COc1cn(-c2ccc(F)cc2)nc1C(=O)Nc1ccc(F)c(F)c1 do in these assays?
USP30 inh: 32.0*; USP17 block: 35.1*

Results for CN(CC(=O)N1CCC(Cc2ccccc2)CC1)Cc1ccccc1 ?
USP30 inh: 10.3; USP17 block: 5.6

Results for Cc1ccccc1CC(=O)Nc1nnc(C2CC2)s1 ?
USP30 inh: 1.1; USP17 block: 41.3*

What do the screens show for `Cc1cc(O)c(Oc2cc(C)cc(O)c2O)c(O)c1`?
USP30 inh: 30.7*; USP17 block: 47.5*

How did CCc1cc(=O)n(CC(=O)NCc2ccc3c(c2)OCO3)c(N)n1 do in these assays?
USP30 inh: 0.6; USP17 block: 8.4

What do the screens show for `O=C(CN(C(=O)c1ccc(-c2ccccc2)[nH]1)c1ccc(Cl)cc1)NC1CCCC1`?
USP30 inh: -23.9; USP17 block: 0.0

How did Cc1cccc(NC(=O)N2CCc3nc4ccccc4n3CC2)c1 do in these assays?
USP30 inh: 0.6; USP17 block: -24.4

How did c1ccc(OCCN(Cc2nc3ccccc3[nH]2)C2CCCCC2)cc1 do in these assays?
USP30 inh: 25.3; USP17 block: 5.5

Results for COc1ccc(NC(=O)Cn2c(CSc3ccc(C)cc3)nc3ccccc32)cc1 ?
USP30 inh: -111.9; USP17 block: 54.4*

What do the screens show for `CC(=O)c1sc(NC(=O)c2ccccc2-c2ccc(C(F)(F)F)cc2)nc1C`?
USP30 inh: 38.5*; USP17 block: 64.5*

How did COc1ccc(NC(=O)COc2ccc(C(=O)c3ccccc3)cc2)c(OC)c1 do in these assays?
USP30 inh: 23.5; USP17 block: 11.9

What do the screens show for `O=C(CCc1ccccc1)N1CCN(c2nc3c(Cl)cccc3s2)CC1`?
USP30 inh: 38.4*; USP17 block: 26.4

Results for CS(=O)(=O)c1cc(Cl)ccc1CN1CCc2nc3cccnc3cc2C1 ?
USP30 inh: inactive; USP17 block: -139.9

Results for O=C(NC1CCCCCC1)c1cn(Cc2ccccc2)nc1-c1cccnc1 ?
USP30 inh: 13.5; USP17 block: 2.2

Results for Cc1ccc(NC(=O)CC(c2ccc(F)cc2)N2Cc3ccccc3C2=O)nc1 (stereo not drawn) ?
USP30 inh: 11.1; USP17 block: 0.6

What do the screens show for `CCCn1cc(-c2nc(-c3ccccn3)no2)c(=O)c2cc(F)ccc21`?
USP30 inh: 1.2; USP17 block: 17.5

What do the screens show for `O=C(c1cccnc1)N1CCc2ncnc(-c3cccc(F)c3)c2CC1`?
USP30 inh: -7.6; USP17 block: -13.7

Results for CCOC(=O)c1c(C)oc2nc(CSc3ccccc3)[nH]c(=O)c12 ?
USP30 inh: -4.1; USP17 block: 12.3

How did COc1ccc(-c2nc(Cn3nnc(C(=O)Nc4ccc(C)c(C)c4)c3N)c(C)o2)cc1 do in these assays?
USP30 inh: 7.6; USP17 block: 79.8*

Results for COc1cc(C(=O)Nc2ccccc2Cc2ccccc2)cc(OC)c1OC ?
USP30 inh: 36.4*; USP17 block: 32.1*

Results for COc1ccc(C(=O)Nc2cccc(-c3nc4ncccc4o3)c2)cc1 ?
USP30 inh: -18.7; USP17 block: -9.1

What do the screens show for `COc1ccc(Nc2nc(N3CCCC3)nc3c2cnn3C)cc1`?
USP30 inh: 38.6*; USP17 block: 49.4*

What do the screens show for `COc1ccc(-c2oc3ncnc(NCc4ccco4)c3c2-c2ccc(OC)cc2)cc1`?
USP30 inh: 13.7; USP17 block: 30.3*

Results for Cn1c(CNC(=O)C2CCC2)nc2c1CN(C(=O)c1ccc(C(F)(F)F)cc1)CC2 ?
USP30 inh: 12.6; USP17 block: 11.2

Results for CCNc1cc(N2CCCC(CCC(=O)N3CCCC(C)C3)C2)ncn1 (stereo not drawn) ?
USP30 inh: -0.7; USP17 block: -21.8

Results for Cc1cccc(C(=O)N2CCc3cc(-c4csc(NC(=O)CNc5ccccc5)n4)ccc32)c1 ?
USP30 inh: -40.3; USP17 block: 31.1*

Results for Cc1ccc(Cl)cc1NC(=O)c1ccc(N(C)C)cc1 ?
USP30 inh: 11.2; USP17 block: 15.4

What do the screens show for `O=C(O)c1ccc(Cl)c(NC(=O)C(Sc2cccc(NC(=O)c3cccc(Cl)c3)c2)c2ccccc2)c1` (stereo not drawn)?
USP30 inh: -40.0; USP17 block: 15.0

Results for COC(=O)c1ccc(C2c3[nH]c4ccccc4c3C[C@H]3C(=O)N(CCCN4CCOCC4)CC(=O)N23)cc1 (stereo partly drawn) ?
USP30 inh: -117.8; USP17 block: -63.6

How did CC(=O)N1CCc2cc(S(=O)(=O)NCc3ccc(C)cc3)ccc21 do in these assays?
USP30 inh: 0.0; USP17 block: 56.9*

How did COc1cc2oc(=O)c(CC(=O)N[C@@H](Cc3c[nH]c4ccccc34)C(=O)O)c(C)c2cc1OC do in these assays?
USP30 inh: -3.6

What do the screens show for `Cn1ccnc1CN1CCC([C@@H]2OC(C)(C)C3CC2[C@](C)(O)[C@@H](O)C3)CC1` (stereo partly drawn)?
USP30 inh: 32.4*

What do the screens show for `O=C(O)CSc1nnc(-c2ccc(Br)cc2)n1Cc1ccco1`?
USP30 inh: -54.0; USP17 block: -7.3

How did COCc1cc(C)nc2sc3c(c12)NCN(c1ccc(C)c(Cl)c1)C3=O do in these assays?
USP30 inh: 6.0; USP17 block: 18.9

How did COC(=O)c1ccc(NC(=O)CSc2nnc(-c3ccc(O)cc3)n2Cc2ccco2)cc1 do in these assays?
USP30 inh: 84.0*; USP17 block: 20.9

Results for Cc1ccc2cc3c(nc2c1)OC(=O)N(CCc1ccc(F)cc1)C3 ?
USP30 inh: 4.0; USP17 block: 0.8

What do the screens show for `Cc1cccc(N2CCN(C(C)c3nc4ccccc4c(=O)[nH]3)CC2)c1C` (stereo not drawn)?
USP30 inh: 4.3; USP17 block: 3.0

Results for O=C1NCc2c1c1c3ccccc3[nH]c1c1[nH]c3ccccc3c21 ?
USP30 inh: 37.3*; USP17 block: 51.1*

Results for Cc1ccc(Nc2nc(CN3CCOCC3)nc3sc4c(c23)CCCC4)cc1Cl ?
USP30 inh: 14.8; USP17 block: 3.1

How did Cc1noc(-c2csc(C(=O)NCc3ccccc3Cl)n2)n1 do in these assays?
USP30 inh: 22.7; USP17 block: 3.7

Results for O=C(Cc1ccc([N+](=O)[O-])cc1)Nc1ccc(N2CCCCC2)cc1 ?
USP30 inh: -17.0; USP17 block: -26.0

What do the screens show for `CC1OC(CC(=O)O)CC23OC12C(=O)c1c(O)cccc1C3=O` (stereo not drawn)?
USP30 inh: -93.4; USP17 block: 63.4*

What do the screens show for `Cc1ccccc1CCC(=O)N1CCC2(CC1)CNS(=O)(=O)c1ccccc1OC2`?
USP30 inh: 11.9; USP17 block: -0.7
